PubChem BioAssay (NCATS)
Where “and” joins values, the source holds several entries; their conditions need not be identical. Identical values can stand only once. Results filed as inconclusive are left out. Calls of active or inactive are those of the source. The call rests on the fitted dose curve; in most records, active means well fitted inhibition curve with a large enough effect; inconclusive means small, poorly fitted or top-dose-only effect; inactive means flat fitted curve, though single readings scatter.

System: CP215
Assay: qHTS profiling for inhibitors of Plasmodium falciparum proliferation (AID 504749); further: nearly all actives have a fitted effect of over 60% in size;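 on activity, negative = inhibition: 0% = DMSO vehicle and full inhibition = artemisinin control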
Conditions: P. falciparum in erythrocytes, SYBR Green DNA, 72 h; series mostly up to 28.7 µM; activity, negative = inhibition: at the top concentration
How it was run: (§1)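 Parasite proliferation within erythrocytes, 72 h exposure. Endpoint: SYBR Green I fluorescence after overnight lysis at room temperature. Controls: 0.29 uM artemisinin, DMSO.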
Potency means the concentration at half of the fitted maximal effect.

Row | Structure (SMILES) | activity, negative = inhibition | Potency
1 | CNC(=O)NC(O)C(Cl)(Cl)Cl (stereo not drawn) | 6.55% (inactive) | 
2 | NC(=O)CN1CCCC1=O | 7.72% [at 12.8 µM] (inactive) | 
3 | CCC1(CC)C(=O)NC(=O)NC1=O | 7.31% (inactive) | 
4 | O=c1n(Cl)c(=O)n(Cl)c(=O)n1Cl | 8.95% (inactive) | 
5 | CC(C)C(Br)C(=O)NC(N)=O (stereo not drawn) | 12.7% (inactive) | 
6 | CN(C)C(=S)SSC(=S)N(C)C |  | 5.36 µM (active)
7 | COP(=S)(OC)Oc1ccc(Sc2ccc(OP(=S)(OC)OC)cc2)cc1 | 0.23% (inactive) | 
8 | NCc1cccnc1 | -5.04% (inactive) | 
9 | COc1ccc(C(=O)N2CCCC2=O)cc1 | -14.7% (inactive) | 
10 | c1ccc2nc(N3CCNCC3)ccc2c1 | 1.61% (inactive) | 
11 | CC(C)(C)OC(=O)c1ncn2c1[C@@H]1CCCN1C(=O)c1c(Br)cccc1-2 | 2% (inactive) | 

System: CP217
Assay: as above
Conditions: P. falciparum in erythrocytes, SYBR Green DNA, 72 h; series mostly up to 28.7 µM; activity, negative = inhibition: at the top concentration
How it was run: as §1

Row | Structure (SMILES) | activity, negative = inhibition | Potency
12 | CCC1(c2ccccc2)CCC(=O)NC1=O (stereo not drawn) | 1.88% (inactive) | 
13 | C[N+]1(CCC(C(N)=O)(c2ccccc2)c2ccccc2)CCCCC1 | -2.61% (inactive) | 
14 | CCC(=O)O[C@H]1CC[C@H]2[C@@H]3CCC4=CC(=O)CC[C@]4(C)[C@H]3CC[C@]12C | 3.83% [at 12.8 µM] (inactive) | 
15 | OC(c1ccccc1)(c1ccccc1)C1CCNCC1 | 0.795% [at 12.8 µM] (inactive) | 
16 | CC(C)[N+](C)(CCC(C(N)=O)(c1ccccc1)c1ccccc1)C(C)C | 2.57% [at 12.8 µM] (inactive) | 
17 | Cc1ncc2n1-c1ccc(Cl)cc1C(c1ccccc1F)=NC2 | -0.232% (inactive) | 
18 | Cc1ccc(N=CN(C)C=Nc2ccc(C)cc2C)c(C)c1 | -2.09% (inactive) | 
19 | CC(C)NCC(O)c1ccc(N)c(C#N)c1 (stereo not drawn) | 12.6% (inactive) | 
20 | CNC(=O)Oc1cccc2ccccc12 | -13.9% (inactive) | 
21 | CCNc1nc(Cl)nc(NCC)n1 | 2.45% (inactive) | 
22 | CC[n+]1c(-c2ccccc2)c2cc(N)ccc2c2ccc(N)cc21 |  | 355 nM (active) and 631 nM (active)
23 | CCCCCCCCCCCC[N+](C)(C)CCOc1ccccc1 |  | 6.31 µM (active)
24 | CCOC(=O)NC(O)C(Cl)(Cl)Cl (stereo not drawn) | 4.69% (inactive) | 
25 | CCN(Cc1ccc(Cl)nc1)/C(=C/[N+](=O)[O-])NC | -1.79% (inactive) | 
26 | C[C@H]1C(=O)O[C@@H]2CCN3CC=C(COC(=O)[C@](C)(O)[C@]1(C)O)[C@H]23 | 5.61% (inactive) | 
27 | Oc1c(Br)cc(Br)cc1Br | -3.35% (inactive) | 

Row | Structure (SMILES) | activity, negative = inhibition | Potency
28 | C[C@]12CC[C@H]3[C@@H](CC=C4C[C@@H](O)CC[C@@]43C)[C@@H]1CC[C@@H]2O | 4.79% (inactive) | 
29 | COP(=O)(OC)C(O)C(Cl)(Cl)Cl (stereo not drawn) | -0.512% (inactive) | 
30 | CCN(CC)C(C)C(=O)c1ccccc1 (stereo not drawn) | -14.1% (inactive) | 
31 | COP(=O)(OC)OC=C(Cl)Cl | -3.4% (inactive) | 
32 | CNC(=O)NC(O)C(Cl)(Cl)Cl (stereo not drawn) | 0.274% (inactive) | 
33 | NC(=O)CN1CCCC1=O | -0.939% [at 12.8 µM] (inactive) | 
34 | CCC1(CC)C(=O)NC(=O)NC1=O | 10% (inactive) | 
35 | O=c1n(Cl)c(=O)n(Cl)c(=O)n1Cl | 0.736% (inactive) | 
36 | CC(C)C(Br)C(=O)NC(N)=O (stereo not drawn) | -2.05% (inactive) | 
37 | CN(C)C(=S)SSC(=S)N(C)C |  | 3.98 µM (active)
38 | COP(=S)(OC)Oc1ccc(Sc2ccc(OP(=S)(OC)OC)cc2)cc1 | 0.486% (inactive) | 
39 | NCc1cccnc1 | 5.5% (inactive) | 
40 | COc1ccc(C(=O)N2CCCC2=O)cc1 | -1.02% (inactive) | 
41 | c1ccc2nc(N3CCNCC3)ccc2c1 | 5.3% (inactive) | 
42 | CC(C)(C)OC(=O)c1ncn2c1[C@@H]1CCCN1C(=O)c1c(Br)cccc1-2 | -11.5% (inactive) | 

System: CP237
Assay: as above
Conditions: P. falciparum in erythrocytes, SYBR Green DNA, 72 h; series mostly up to 28.7 µM; activity, negative = inhibition: at the top concentration
How it was run: as §1

Row | Structure (SMILES) | activity, negative = inhibition | Potency
43 | CCC1(c2ccccc2)CCC(=O)NC1=O (stereo not drawn) | 5.06% (inactive) | 
44 | C[N+]1(CCC(C(N)=O)(c2ccccc2)c2ccccc2)CCCCC1 | -1.7% (inactive) | 
45 | CCC(=O)O[C@H]1CC[C@H]2[C@@H]3CCC4=CC(=O)CC[C@]4(C)[C@H]3CC[C@]12C | 0.759% [at 12.8 µM] (inactive) | 
46 | OC(c1ccccc1)(c1ccccc1)C1CCNCC1 | -4.41% [at 12.8 µM] (inactive) | 
47 | CC(C)[N+](C)(CCC(C(N)=O)(c1ccccc1)c1ccccc1)C(C)C | 0.756% [at 12.8 µM] (inactive) | 
48 | Cc1ncc2n1-c1ccc(Cl)cc1C(c1ccccc1F)=NC2 | -16.2% (inactive) | 
49 | Cc1ccc(N=CN(C)C=Nc2ccc(C)cc2C)c(C)c1 | -11.3% (inactive) | 
50 | CC(C)NCC(O)c1ccc(N)c(C#N)c1 (stereo not drawn) | 1.84% (inactive) | 
51 | CNC(=O)Oc1cccc2ccccc12 | -21.5% (inactive) | 
52 | CCNc1nc(Cl)nc(NCC)n1 | 1.93% (inactive) | 
53 | CC[n+]1c(-c2ccccc2)c2cc(N)ccc2c2ccc(N)cc21 |  | 158 nM (active) and 398 nM (active)
54 | CCCCCCCCCCCC[N+](C)(C)CCOc1ccccc1 |  | 5.01 µM (active)
55 | CCOC(=O)NC(O)C(Cl)(Cl)Cl (stereo not drawn) | 2.4% (inactive) | 
56 | CCN(Cc1ccc(Cl)nc1)/C(=C/[N+](=O)[O-])NC | 1.18% (inactive) | 
57 | C[C@H]1C(=O)O[C@@H]2CCN3CC=C(COC(=O)[C@](C)(O)[C@]1(C)O)[C@H]23 | -0.204% (inactive) | 
58 | Oc1c(Br)cc(Br)cc1Br | -8.61% (inactive) | 

Row | Structure (SMILES) | activity, negative = inhibition | Potency
59 | C[C@]12CC[C@H]3[C@@H](CC=C4C[C@@H](O)CC[C@@]43C)[C@@H]1CC[C@@H]2O | 1.99% (inactive) | 
60 | COP(=O)(OC)C(O)C(Cl)(Cl)Cl (stereo not drawn) | -13.5% (inactive) | 
61 | CCN(CC)C(C)C(=O)c1ccccc1 (stereo not drawn) | -3.61% (inactive) | 
62 | COP(=O)(OC)OC=C(Cl)Cl | 3.62% (inactive) | 
63 | CNC(=O)NC(O)C(Cl)(Cl)Cl (stereo not drawn) | -4.41% (inactive) | 
64 | NC(=O)CN1CCCC1=O | 8.5% [at 12.8 µM] (inactive) | 
65 | CCC1(CC)C(=O)NC(=O)NC1=O | 3.26% (inactive) | 
66 | O=c1n(Cl)c(=O)n(Cl)c(=O)n1Cl | 3.07% (inactive) | 
67 | CC(C)C(Br)C(=O)NC(N)=O (stereo not drawn) | -3.04% (inactive) | 
68 | CN(C)C(=S)SSC(=S)N(C)C |  | 1.58 µM (active)
69 | COP(=S)(OC)Oc1ccc(Sc2ccc(OP(=S)(OC)OC)cc2)cc1 | 11.5% (inactive) | 
70 | NCc1cccnc1 | -2.53% (inactive) | 
71 | COc1ccc(C(=O)N2CCCC2=O)cc1 | -8.66% (inactive) | 
72 | c1ccc2nc(N3CCNCC3)ccc2c1 | 6.69% (inactive) | 
73 | CC(C)(C)OC(=O)c1ncn2c1[C@@H]1CCCN1C(=O)c1c(Br)cccc1-2 | -17.1% (inactive) | 
